FMDV antiviral = foot and mouth disease virus antiviral activity; FMDV antiviral cell-based qHTS; Potency, µM (series often up to 57.9 µM), most hits filed as inhibitors; hit rate 1.2% among 410,000; calls by dose curve; tested in HEK293T cells; also: read-out not given here; nearly all actives have a fitted effect of over 45% in size
HCMV inh = blocks human cytomegalovirus replication; HFF cells, HCMV-luciferase reporter, 72 h; hits give low values; activity change, negative = inhibition, % at 57.5 µM; hit rate 4.5% among 410,000; in the data active = activity change below about -60%; inconclusive = no clear call, values can overlap the other calls; inactive = above about -39%
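HFF cells seeded 16 h at 37C, treated with compounds, infected with luciferase-reporter HCMV at MOI 1 PFU/cell; luciferase read at 72 h post infection, normalized to buffer-only and Salinomycin controls.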
HCV inh = HCV inhibition | hit rate 3.4% among 340,000 | Potency, µM (titrated, usually from 41.8 µM), most hits filed as inhibitors | AID 651820 | Huh7.5.1 HCVcc-Cre infection, luciferase reporter, 44 h
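Seed cells (1,000/well) for 4 h; treat with compound and infect with HCVcc-Cre, moi about 0.5. Incubate 44 h, then detect luciferase activity.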
Sm TGR inh = inhibitors of Schistosoma mansoni thioredoxin glutathione reductase. purified TGR, DTNB reduction, TNB absorbance 405 nm. hit rate 3% among 360,000. Potency, µM (doses to about 114 µM), actives largely listed as inhibitors. Q962Y6; also: nearly all actives have a fitted effect of over 60% in size
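Kinetic colorimetric format: TGR-catalysed, NADPH-driven DTNB reduction monitored via TNB absorbance. Enzyme dispensed at 20 nM; compound exposure 15 min at room temperature before reaction start.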
Vaccinia Venus = inhibitors of vaccinia virus (Venus reporter); Vaccinia virus Venus reporter expression, fluorescence; Potency, µM (highest dose often 36.5 µM), most hits filed as inhibitors; hit rate 0.46% among 330,000; calls by dose curve; tested in A549 cells; also: nearly all actives have a fitted effect of over 30% in size
VACV mCherry inh = inhibitors of vaccinia virus infection (mCherry reporter signal); Potency, µM (top dose mostly 36.5 µM), hits mostly inhibitors; AID 720579; hit rate 0.63% among 310,000; Vaccinia virus mCherry reporter infection, fluorescence; calls by dose curve; tested in A549 cells; also: nearly all actives have a fitted effect of over 35% in size
Hits are given with their value; . = inactive; ? = inconclusive; / = no result shown; [ ] = another dose, or the depositor's remark. Rows were chosen to be rich in hits. Some 9.3% of all compounds tested hit in one or more screens of this group. Unless noted, calls follow the shape of the dose curve; as a rule, active = well fitted curve in the direction sought with a large enough effect; inconclusive = small, poorly fitted or top-dose-only effect, or another doubt; inactive = no such curve, though single readings can be large; an effect the other way counts as inactive or inconclusive.

SMILES	FMDV antiviral	HCMV inh	HCV inh	Sm TGR inh	Vaccinia Venus	VACV mCherry inh
CC(C)c1ccc(NC(=O)CCn2c(=O)c3cccn3c3ccccc32)cc1	.	.	/	.	.	.
O=C(NCC1CCCO1)c1ccc(COc2ccc(F)cc2)o1 (configuration not stated)	/	.	.	35.5µM	.	.
[O-]/[N+](=C\c1ccc(OC(F)F)cc1)c1ccccc1	.	.	.	.	/	/
CCOC(=O)c1c(-c2ccc(C)o2)csc1NC(=O)CSc1nnc(C)s1	/	.	?	?	.	.
O=C(Nc1ccc2[nH]ncc2c1)c1ccc(F)cc1	.	.	.	.	.	.
CCn1cc(C2=NC(CC(C)C)CO2)c2ccccc21 (configuration not stated)	.	.	10µM	.	?	.
CCOC(=O)c1cccc(NC(=O)Cn2cc3c(n2)CCC(C)C3)c1 (configuration not stated)	.	.	.	.	.	.
CCN(CC)CCCNC(=O)c1cc(-c2ccc(O)cc2)on1	.	.	.	.	.	.
O=C(COc1ccc(Br)cc1)N1CCCCCC1	.	.	.	.	.	.
O=C(Nc1ccccc1)C1CC(=O)N(C2CCCCC2)C1 (configuration not stated)	.	.	.	.	.	/
COc1ccccc1C(CNC(=O)c1ccco1)N1CCCC1 (configuration not stated)	.	.	.	.	/	/
Fc1cccc(Cl)c1Cn1c(-c2cccs2)nc2ccccc21	.	-63	/	.	.[7.34 µM]	.[7.34 µM]
CCn1c(SCC(=O)N2CCCCC2C)nnc1-c1ccco1 (configuration not stated)	.	.	.	44.7µM	.	.
COc1cc(/C=N/NC(=O)c2cccnc2)cc(Br)c1O	.	.	.	.	/	/
Cc1sc(NC(=O)c2ccco2)c(C(c2cccnc2)N2CCCC2)c1C (configuration not stated)	.	-62	13µM	?	/	/
COc1ccc(NC(=O)C(Cc2ccccc2)NS(=O)(=O)c2ccc3c(c2)oc(=O)n3C)c(OC)c1 (configuration not stated)	.	.	/	.	.	.
O=C(NNC(=O)c1ccco1)c1csc(N2CCOCC2)n1	.	.	.	.	.	.
Cc1ccsc1/C=N/Nc1ccc(C(=O)O)cc1	8.91µM	.	.	.	/	/
CCOc1ccc(OCCC(=O)N(CCC2=CCCCC2)c2c(N)n(Cc3ccccc3)c(=O)[nH]c2=O)cc1	.	.	?	.	.	.
Cc1cc(C=C2C(=O)c3ccccc3C2=O)c(C)n1-c1ccc(C(=O)O)cc1	.	.	.	.	.	.
COc1ccc2c(C)cc(SCC(=O)c3ccc4c(c3)OCO4)nc2c1	.	.	10µM	.	/	/
O=S(Cc1ccccc1)CC(O)(c1ccc(Cl)cc1)c1ccc(Cl)cc1 (configuration not stated)	.	-91.6	.	.	/	/
Cc1nc(NC(=O)COC(=O)C(NC(=O)c2ccco2)C(C)C)c(Cl)cc1Cl (configuration not stated)	.	.	.	31.6µM	.	.
COc1cccc(SCC2(O)CCN(C(=O)c3ccc(Cl)cc3)CC2)c1	.	.	.	/	.	.
C=CCOc1ccc(Br)cc1CNC(C)(C)C	.	.	?	/	.	.
SMILES	FMDV antiviral	HCMV inh	HCV inh	Sm TGR inh	Vaccinia Venus	VACV mCherry inh
COc1cccc(Cn2cnc3c(NS(=O)(=O)c4cccc(Cl)c4Cl)c(C)c(C)cc32)c1	?	.	13µM	.	/	/
O=C(Cn1ncc2c3ccccc3n(Cc3ccc(Cl)cc3)c2c1=O)NCCC1=CCCCC1	.	.	/	.	.	.
CO[C@H]1C[C@@H]2CC[C@@H](C)[C@@](O)(O2)C(=O)C(=O)N2CCCC[C@H]2C(=O)O[C@H]([C@H](C)C[C@@H]2CC[C@@H](O)[C@H](OC)C2)CC(=O)[C@H](C)C=C(C)[C@@H](O)[C@@H](OC)C(=O)[C@H](C)C[C@H](C)C=CC=CC=C1C	/	/	/	14µM	/	/
COc1ccc(C(=O)Nc2ccc(N3CCCC3)cc2)cc1	.	.	.	56.2µM	.	.
COc1cc2[nH]c(=S)nc(NCCC(C)C)c2cc1OC	.	.	.	.	/	/
CCC(C)(C)n1nnnc1C(c1cc2cc(C)cc(C)c2[nH]c1=O)N1CCN(Cc2ccc3c(c2)OCO3)CC1 (configuration not stated)	5.6µM	-60	.	?	.	.
Cc1ccc(NC(=O)C(C)Sc2nc(=O)cc(N)n2-c2ccccc2)cc1 (configuration not stated)	.	.	.	.	.	.
COc1cc(-c2nnc(COc3ccc4ccccc4c3)o2)cc(OC)c1OC	.	-107	.	.	.	.
CCc1cccc(CC)c1N1C(=O)COCC1=O	.	-62	/	/	.	.
COc1ccccc1CCC(=O)N(Cc1ccccc1)c1c(N)n(Cc2ccccc2)c(=O)[nH]c1=O	.	.	1.12µM	.	.	?
O=C(Nc1ccc(F)cc1)C(Sc1nc2ccccc2[nH]1)c1ccccc1 (configuration not stated)	.	.	?	.	?	?
CCOc1ccc2nc(CN3CCN(Cc4ccccc4OCC)C(CCO)C3)ccc2c1 (configuration not stated)	.	.	.	?	.	.
Cc1ccc(NS(=O)(=O)c2ccc(Cl)c(NC(=S)NC(=O)C3CCCCC3)c2)cc1Cl	.	.	11.2µM	.	?	?
O=[N+]([O-])c1ccc(N/N=C/c2sc(N3CCOCC3)nc2-c2ccccc2)c(S(=O)(=O)Nc2ccccc2Cl)c1	?	?	3.5µM	.	?	?
Cc1cc(C)cc(Nc2ncc3c(n2)CC(c2ccco2)CC3=O)c1 (configuration not stated)	.	.	.	50µM	/	/
Cc1ccc2c(c1)sc1nc(-c3cc4ccccc4oc3=O)cn12	0.316µM	-79.5	/	?	.	.
Cc1cccc(NC(=O)C(c2ccccc2)N2Cc3ccccc3C2=O)c1C (configuration not stated)	.	-73.8	/	.	.	.
COc1ccc(-c2cc(C(F)(F)F)nc(SCC(=O)NCC(C)C)n2)cc1OC	.	.	/	.	.[7.34 µM]	.[7.34 µM]
CC(=O)Nc1ccc(Nc2cc(C)nc3ccccc23)cc1	.	.	.	/	.	.
CCCc1ccc(OCC(=O)Nc2sc3c(c2C(=O)OC)CCCCC3)cc1	.	.	/	.	.	.
Cc1ccccc1Nc1nc(N)c(C(=O)c2ccccc2Cl)s1	.	-69	/	.	?	?
COc1ccc(OC(=O)N2C/C(=C/c3ccccc3)C(=O)/C(=C\c3ccccc3)C2)cc1	31.6µM	-96.5	?	/	.	.
CC(C)CCn1cnc2c(c1=O)c1nc3ccccc3nc1n2Cc1ccc2c(c1)OCO2	.	.	.	.	.	.
CCOc1ccc(OCC)c(NC(=O)Cn2ncc3c4ccccc4n(Cc4ccccc4)c3c2=O)c1	.	.	/	.	.	.
COC(=O)c1cccc(NC(=S)Nc2ccc(Cl)c(Cl)c2)c1	?	.	?	22.4µM	.	.
SMILES	FMDV antiviral	HCMV inh	HCV inh	Sm TGR inh	Vaccinia Venus	VACV mCherry inh
CCOC(=O)c1ccc(N2C(=O)c3n[nH]c(C)c3C2c2ccco2)cc1 (configuration not stated)	.	.	.	.	.	/
COc1ccc(-c2nn(-c3ccccc3)cc2C(=O)OCC(=O)c2ccc(C)c([N+](=O)[O-])c2)cc1	?	?	7.08µM	.	.	.
CCc1ccc(-c2cc(C(=O)Nn3cnnc3)c3ccccc3n2)cc1	11.2µM	.	.	.	.	.
Cc1ccc(NC(=O)CSCC(=O)Nc2ncc3c(n2)CC(c2ccco2)CC3=O)cc1 (configuration not stated)	.	/	.	50µM	/	/
CC(NC(=O)CN1C(=O)NC(C)(C2CC2)C1=O)c1ccc(F)cc1 (configuration not stated)	.	.	.	.	.	.
COc1ccc(C(=O)/C=C/Sc2nc3ccccc3o2)cc1	?	-105.1	?	0.316µM	.	.

Source: PubChem BioAssay
